The record followed here is PubChem BioAssay AID1851 (National Center for Advancing Translational Sciences (NCATS), 2009).

Screen size: about 16,000 compounds; about 5,100 (32%) were called active. Inconclusive results (about 25%) are left out. The list shows a part of the results. A number with no mark means an inactive call. Calls come from the whole dose curve; as a rule, active = well fitted curve in the direction sought with a large enough effect; inconclusive = small, poorly fitted or top-dose-only effect, or effect the other way; inactive = no such curve, though single readings can be large or run the other way.
% is set by controls: 0 for no effect and ±100 for the full control effect.

Chain of Cytochrome P450 3A4 (Homo sapiens) (P08684 whole entry, looked up): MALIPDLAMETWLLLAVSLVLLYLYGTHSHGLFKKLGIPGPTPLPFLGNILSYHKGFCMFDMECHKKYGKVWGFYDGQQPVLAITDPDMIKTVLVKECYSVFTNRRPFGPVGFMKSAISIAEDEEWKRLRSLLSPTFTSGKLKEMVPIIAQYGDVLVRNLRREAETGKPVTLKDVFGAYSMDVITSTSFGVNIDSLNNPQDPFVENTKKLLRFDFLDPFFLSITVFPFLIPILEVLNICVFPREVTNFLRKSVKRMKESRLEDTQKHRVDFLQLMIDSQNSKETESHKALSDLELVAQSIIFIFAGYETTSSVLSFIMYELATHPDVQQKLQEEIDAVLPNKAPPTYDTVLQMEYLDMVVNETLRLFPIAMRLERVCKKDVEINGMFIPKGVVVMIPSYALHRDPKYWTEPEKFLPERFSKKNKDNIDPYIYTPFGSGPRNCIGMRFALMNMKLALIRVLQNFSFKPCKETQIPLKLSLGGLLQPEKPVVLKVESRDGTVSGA

The test addresses Cytochrome P450 3A4 (Homo sapiens) (UniProt P08684). The test is described as follows: Cytochrome panel assay with activity outcomes. Particulars: recombinant CYP, pro-luciferin dealkylation, luminescence, p450-cyp3a4; series mostly up to 57.1 µM; activity, negative = inhibition: at the top concentration.
Take `O=C(N/N=C/c1ccc(O)cc1)c1csc2ccccc12`: the activity, negative = inhibition was -23.9% [at 11.4 µM].

`COc1ccccc1CNc1cc(-c2ccc(C(=O)N(C)C)cc2)ncn1`: the AC50 (in general, the midpoint of the concentration-response curve, whichever way the signal moves) was 25.1 µM (active).

As for `COc1cccc(Nc2ncc3nc(-c4ccccc4)c(=O)n(Cc4cccs4)c3n2)c1`, the “activity, negative = inhibition” value was -21.3%.

In the case of `COc1cccc(OCc2nnc(SCC(=O)NCc3ccco3)n2C)c1`, the activity, negative = inhibition was 12.8% [at 2.29 µM].

As to `CCOC(=O)c1[nH]c2cc3c(cc2c1NC(=O)CN1CCc2ccccc2C1)OCO3`, the AC50 is 0.708 µM (active).

On to `COc1ccc(CNCCC(c2ccc(OC(C)C)cc2)C(C)C)cc1OC` (centres undefined), for which the AC50 was 1.41 µM (active).

As to `CCC(=O)n1nc(-c2ccc(OC)cc2)nc1N`, the “activity, negative = inhibition” value was -24.7%.

Take `Cc1cnn(CCC(=O)NNC(=S)Nc2cccc(Cl)c2)c1`: the AC50 is 12.6 µM (active).

Consider `Cc1nc2cnc(Nc3ccccc3)nc2n(Cc2cccs2)c1=O`, for which the AC50 was 7.94 µM (active).

Take `C/C(=N/OC(=O)c1cccc(Cl)c1)c1nccs1`: the “activity, negative = inhibition” value was 5.02%.

As for `CC(C)CN1CCC2(CC1)CCN(C(=O)c1cccn1C)CC2`, the “activity, negative = inhibition” value is 2.24%.

In the case of `CC[C@@H](C)[C@H]1O[C@]2(CC[C@@H]1C)C[C@@H]1C[C@H](C/C=C(/C)[C@H](O[C@@H]3C[C@H](OC)[C@H](O[C@@H]4C[C@H](OC)[C@@H](O)[C@H](C)O4)[C@H](C)O3)[C@@H](C)/C=C\C=C3CO[C@@H]4[C@H](O)C(C)=C[C@@H](C(=O)O1)[C@]34O)O2` (tested in a mixture with another compound), the “activity, negative = inhibition” value was -40.2%.

On to `Cc1nc2c(ccc3nc(NC(=O)c4ccc5c(c4)OCCO5)sc32)s1`, for which the AC50 is 6.31 µM (active).

As for `O=P(Cc1cc[n+]([O-])cc1)(c1ccccc1)c1ccccc1`, the AC50 was 14.1 µM (active).

Take `O=C1NC(=O)C(c2ccccc2)(c2ccccc2)N1`: the “activity, negative = inhibition” value was -9.15%.

With `Cc1cccc2sc(NC(=O)C3c4ccccc4Oc4ccccc43)nc12`, the AC50 is 12.6 µM (active).

Regarding `CC12CCC(C(=O)Nc3ncc([N+](=O)[O-])s3)(OC1=O)C2(C)C` (centres undefined), the AC50 was 15.8 µM (active).

Take `Cc1[nH]c2ccccc2c1/C=C(\C#N)C(=O)NC(C)c1ccccc1` (centres undefined): the AC50 was 7.08 µM (active).

Take `COC(=O)c1cc(OC)c(OC)cc1NC(=O)CSc1ccc(C)cc1`: the AC50 is 1.58 µM (active).

As for `CCNc1ncc2nc(-c3ccc(Cl)cc3)c(=O)n(Cc3cccc(OC)c3)c2n1`, the “activity, negative = inhibition” value is -5.08%.

Turning to `CCCC(=O)n1nc(-c2cccnc2)nc1N`, the activity, negative = inhibition is 0.62% [at 2.29 µM].

For `O=C(O)c1ccc(C(=O)c2ccccc2)c(C(=O)O)c1`, the activity, negative = inhibition is -42.2% [at 11.4 µM].

For the compound `CC1=NN(c2ccc(C)cc2C)C(=O)C1C(c1ccccc1)C1C(=O)N(c2ccc(C)cc2C)N=C1C` (centres undefined), the AC50 was 11.2 µM (active).

Consider `Cc1cc(C)c(-c2cc([C@H](C)O/N=C\[C@@H](C)[C@H](OCc3ccccc3)C(C)C)on2)c(C)c1`, for which the activity, negative = inhibition is -37.1% [at 11.4 µM].

With `COc1ccc(-n2c(CNC(=O)c3ccc(S(=O)(=O)N4CCCC4)cc3)n[nH]c2=S)cc1`, the AC50 is 12.6 µM (active).

On to `CC(C)CN(CC#N)CC(C)C`, for which the activity, negative = inhibition was -19.3% [at 11.4 µM].

On to `COc1cc(C2C(C#N)=C(N)N(c3sc4c(c3C#N)CCCC4)C3=C2C(=O)CC(C)(C)C3)cc(OC)c1OC` (centres undefined), for which the AC50 is 0.501 µM (active).

With `O=C1C2=CC[C@@H]3C(=O)N(c4ccc(F)cc4F)C(=O)[C@H]3[C@H]2[C@H](O)[C@H]2O[C@H]12`, the activity, negative = inhibition was -21.3% [at 11.4 µM].

Turning to `O=C(Cn1c(C(F)(F)F)nc2ccccc21)c1ccccc1`, the “activity, negative = inhibition” value is -8.98%.

Take `CCOC(=O)N1N=C(c2ccccc2)CC1(O)C(F)(F)F` (centres undefined): the activity, negative = inhibition was 2.59% [at 11.4 µM].

For the compound `CCn1c2ccc(Cl)cc2c2nc3ccccc3nc21`, the AC50 is 15.8 µM (active).

With `CC(CC(=O)O)CC(=O)Nc1ccc(S(N)(=O)=O)cc1` (centres undefined), the activity, negative = inhibition is -4.05% [at 2.29 µM].

As for `CN(Cc1ccco1)c1cc(-c2cccc(NS(C)(=O)=O)c2)ncn1`, the AC50 was 15.8 µM (active).

For the compound `O=C(O)COc1c(Cl)cc(Cl)c2cccnc12`, the activity, negative = inhibition was -9.36% [at 11.4 µM].

For the compound `O=C1O/C(=C\Br)CC[C@@H]1c1cccc2ccccc12`, the AC50 is 3.98 µM (active).

On to `Cc1cccc(/C(N)=N/OC(=O)CCCN2C(=O)c3ccccc3C2=O)c1`, for which the AC50 was 4.47 µM (active).

Regarding `CC(=O)OC[C@H]1O[C@@H](O/N=C\[C@@H](C)[C@H](OCc2ccccc2)C(C)C)[C@H](OC(C)=O)[C@@H](OC(C)=O)[C@H]1OC(C)=O`, the activity, negative = inhibition is -74.7% [at 11.4 µM].

Turning to `COc1ccc(-c2noc(CCCC(=O)NCCc3ccccc3)n2)cc1OC`, the AC50 was 11.2 µM (active).

As for `CCCCCCC(C)n1cc(C(C)=O)c(=O)[nH]c1=O` (centres undefined), the activity, negative = inhibition was 12.8% [at 2.29 µM].

In the case of `CCOC(=O)N/N=C/c1ccc(C)o1`, the “activity, negative = inhibition” value is -15.3%.

Consider `COc1ccc(-c2cc(C(F)(F)F)nc(N3CCOCC3)n2)cc1OC`, for which the AC50 was 15.8 µM (active).

`Cc1cc2nc(C)n(CCCN)c2cc1C`: the “activity, negative = inhibition” value was -18.2%.

Take `CCN1C(=O)[C@H]2[C@H]3[C@H](O)[C@H](O)C/C(=N/O[C@@H]4O[C@@H](COC(C)=O)[C@@H](OC(C)=O)[C@@H](OC(C)=O)[C@H]4OC(C)=O)[C@@H]3CC[C@@H]2C1=O`: the activity, negative = inhibition was -19.3% [at 11.4 µM].

Consider `Cc1ccccc1-c1cncnc1Nc1ccc(F)cc1`, for which the AC50 is 0.2 µM (active).

As to `COC(=O)C/C=C\[C@@H](C)[C@@H](/C=N\OC[C@@H](O)COCc1ccco1)OC`, the activity, negative = inhibition was -28.9% [at 11.4 µM].

In the case of `CC(=O)NCCNc1cc(-c2ccccc2CN(C)C)ncn1`, the “activity, negative = inhibition” value is -7.94%.

As to `Cc1ccc(C(CC(=O)c2ccco2)SCCO)cc1` (centres undefined), the “activity, negative = inhibition” value was -23.2%.

For `COC(=O)Cc1c(C)nc2nc(NCc3ccccc3OC)[nH]n2c1=O`, the “activity, negative = inhibition” value was -8.91%.

As for `Cc1cc(Cl)ccc1Oc1ncc(-c2ccc(Cl)cc2)cn1`, the AC50 was 7.08 µM (active).

For `CC(=O)NCCNc1cc(-c2ccccc2C)ncn1`, the “activity, negative = inhibition” value is -18%.

Regarding `O=c1[nH]c2cc(Br)cnc2nc1/C=C(\O)c1ccc(F)cc1`, the AC50 is 5.01 µM (active).

As to `O=C(Nc1ccc2ccccc2c1)c1onc2c1CCCC2`, the “activity, negative = inhibition” value was -20.2%.

For the compound `CC(C)CC(=O)Nc1ccccc1-c1nnn(CC(=O)N2CCc3ccccc3C2)n1`, the “activity, negative = inhibition” value is -9.5%.

On to `COc1ccc(NC(=O)C2CCN(C(=O)c3cccs3)CC2)c(OC)c1`, for which the AC50 was 28.2 µM (active).

`CCc1ccc(/C=C\C(=O)N2CCc3ccccc3C2)cc1`: the “activity, negative = inhibition” value is -11.1%.

For the compound `NC(=S)Nc1ccc(Oc2ccc(NC(N)=S)cc2)cc1`, the AC50 is 4.47 µM (active).

For `CC(C)(CC(=O)Nc1ccccc1)C(=O)O`, the activity, negative = inhibition is -5.79% [at 11.4 µM].

As to `C=C(C)[C@@H]1CC=C(C(=O)O)CC1`, the “activity, negative = inhibition” value was 3.9%.

In the case of `CN(C)CCN1C(=O)C(O)=C(C(=O)c2cc3ccccc3o2)C1c1cccc(Br)c1` (centres undefined), the activity, negative = inhibition was 27.7% [at 2.29 µM].
